{"source": "the supplement of paper PMC8728848", "test_in_all_cases": "glycan array binding signal (z-score within array); higher = stronger binding", "conditions_in_all_cases": "glycan notation: IUPAC condensed, linker removed; mutation: D224N", "key": {"[1]": {"biological_target": "Fuc(a1-2)Gal(b1-3)GlcNAc(b1-2)Man(a1-3)[Fuc(a1-2)Gal(b1-3)GlcNAc(b1-2)Man(a1-6)]Man(b1-4)GlcNAc(b1-4)GlcNAc", "in_short": "(§1)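 Glycan array data were curated from 3228 arrays in the Consortium for Functional Glycomics database and kept only where the protein sequence was available. Glycan names were converted to IUPAC-condensed notation, and columns mapping to the same glycan were averaged. The binding signal is a within-array Z-score, averaged across arrays of the same protein sequence at different concentrations or buffers and across linkers. Negative Z-scores can be read as non-binding.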"}, "[2]": {"biological_target": "Fuc(a1-2)Gal(b1-3)GlcNAc(b1-3)[Neu5Ac(a2-6)Gal(b1-4)GlcNAc(b1-6)]Gal(b1-4)Glc", "in_short": "as §1"}, "[3]": {"biological_target": "Fuc(a1-2)Gal(b1-3)GlcNAc6S", "in_short": "as §1"}, "[4]": {"biological_target": "Fuc(a1-2)Gal(b1-4)GlcNAc(b1-3)GalNAc", "in_short": "as §1"}, "[5]": {"biological_target": "Fuc(a1-2)Gal(b1-4)GlcNAc(b1-3)[Fuc(a1-2)Gal(b1-4)GlcNAc(b1-6)]GalNAc", "in_short": "as §1"}, "[6]": {"biological_target": "Fuc(a1-2)[Gal(a1-3)]Gal(b1-3)GalNAc", "in_short": "as §1"}, "[7]": {"biological_target": "Fuc(a1-2)[GalNAc(a1-3)]Gal(b1-3)GlcNAc", "in_short": "as §1"}, "[8]": {"biological_target": "Fuc(a1-2)[GalNAc(a1-3)]Gal(b1-4)GlcNAc(b1-3)Gal(b1-4)GlcNAc(b1-3)Gal(b1-4)GlcNAc", "in_short": "as §1"}, "[9]": {"biological_target": "Fuc(a1-3)[Gal(b1-4)]Glc6S", "in_short": "as §1"}, "[10]": {"biological_target": "Fuc(a1-3)[Gal(b1-4)]GlcNAc(b1-2)Man(a1-3)[Fuc(a1-3)[Gal(b1-4)]GlcNAc(b1-2)Man(a1-6)]Man(b1-4)GlcNAc(b1-4)[Fuc(a1-6)]GlcNAc", "in_short": "as §1"}, "[11]": {"biological_target": "Fuc(a1-3)[Gal(b1-4)]GlcNAc(b1-3)Gal(b1-4)[Fuc(a1-3)]GlcNAc(b1-3)Gal(b1-4)[Fuc(a1-3)]GlcNAc", "in_short": "as §1"}, "[12]": {"biological_target": "Fuc(a1-3)[Gal(b1-4)]GlcNAc(b1-6)GalNAc", "in_short": "as §1"}, "[13]": {"biological_target": "Gal(a1-2)Gal", "in_short": "as §1"}, "[14]": {"biological_target": "Gal(a1-3)GalNAc", "in_short": "as §1"}, "[15]": {"biological_target": "Gal(b1-3)GlcNAc(b1-2)Man", "in_short": "as §1"}, "[16]": {"biological_target": "Gal(b1-3)GlcNAc(b1-3)Gal(b1-4)GlcNAc(b1-6)[Gal(b1-3)GlcNAc(b1-3)]Gal(b1-4)Glc", "in_short": "as §1"}, "[17]": {"biological_target": "Gal(b1-4)GlcNAc(b1-3)Gal(b1-4)GlcNAc(b1-2)[Gal(b1-4)GlcNAc(b1-3)Gal(b1-4)GlcNAc(b1-6)]Man(a1-6)[Gal(b1-4)GlcNAc(b1-3)Gal(b1-4)GlcNAc(b1-2)Man(a1-3)]Man(b1-4)GlcNAc(b1-4)GlcNAc", "in_short": "as §1"}, "[18]": {"biological_target": "Gal(b1-4)GlcNAc(b1-3)Gal(b1-4)GlcNAc(b1-3)Gal(b1-4)GlcNAc(b1-3)Gal(b1-4)GlcNAc(b1-2)Man(a1-3)[Gal(b1-4)GlcNAc(b1-3)Gal(b1-4)GlcNAc(b1-3)Gal(b1-4)GlcNAc(b1-3)Gal(b1-4)GlcNAc(b1-2)Man(a1-6)]Man(b1-4)GlcNAc(b1-4)[Fuc(a1-6)]GlcNAc", "in_short": "as §1"}, "[19]": {"biological_target": "Gal(b1-4)GlcNAc(b1-3)Gal(b1-4)GlcNAc(b1-3)Gal(b1-4)GlcNAc(b1-3)Gal(b1-4)GlcNAc(b1-3)Gal(b1-4)GlcNAc(b1-2)Man(a1-3)[Gal(b1-4)GlcNAc(b1-3)Gal(b1-4)GlcNAc(b1-3)Gal(b1-4)GlcNAc(b1-3)Gal(b1-4)GlcNAc(b1-3)Gal(b1-4)GlcNAc(b1-2)Man(a1-6)]Man(b1-4)GlcNAc(b1-4)GlcNAc", "in_short": "as §1"}, "[20]": {"biological_target": "Gal3S(b1-4)[Fuc(a1-3)]Glc6S", "in_short": "as §1"}, "[21]": {"biological_target": "Gal3S6S(b1-4)GlcNAc", "in_short": "as §1"}, "[22]": {"biological_target": "Gal6S(b1-4)Glc6S", "in_short": "as §1"}, "[23]": {"biological_target": "Glc(a1-4)Glc(a1-4)Glc(a1-4)Glc", "in_short": "as §1"}, "[24]": {"biological_target": "GlcNAc(a1-4)Gal(b1-4)GlcNAc", "in_short": "as §1"}, "[25]": {"biological_target": "GlcNAc(a1-4)Gal(b1-4)GlcNAc(b1-3)Gal(b1-4)GlcNAc(b1-3)Gal(b1-4)GlcNAc", "in_short": "as §1"}}, "note": "This is one part of a sample in which the strongest signals are shown more often than they occur."}
{"binder": "a L Fucosidase (Thermotoga maritima) (protein) MASMKPRYKPDWESLREHTVPKWFDKAKFGIFIHWGIYSVPGWATPTGELGKVPMDAWFFQNPYAEWYENSLRIKESPTWEYHVKTYGENFEYEKFADLFTAEKWDPQEWADLFKKAGAKYVIPTTKHHDGFCLWGTKYTDFNSVKRGPKRDLVGDLAKAVREAGLRFGVYYSGGLDWRFTTEPIRYPEDLSYIRPNTYEYADYAYKQVMELVDLYLPDVLWNNMGWPEKGKEDLKYLFAYYYNKHPEGSVNDRWGVPHWDFKTAEYHVNYPGDLPGYKWEFTRGIGLSFGYNRNEGPEHMLSVEQLVYTLVDVVSKGGNLLLNVGPKGDGTIPDLQKERLLGLGEWLRKYGDAIYGTSVWERCCAKTEDGTEIRFTRKCNRIFVIFLGIPTGEKIVIEDLNLSAGTVRHFLTGERLSFKNVGKNLEITVPKKLLETDSITLVLEAVEE", "values": [{"measurement": "glycan array binding signal (z-score)", "setting": "[1]", "result": 0.227}, {"measurement": "glycan array binding signal (z-score)", "setting": "[2]", "result": -0.742}, {"measurement": "glycan array binding signal (z-score)", "setting": "[3]", "result": -0.396}, {"measurement": "glycan array binding signal (z-score)", "setting": "[4]", "result": 0.144}, {"measurement": "glycan array binding signal (z-score)", "setting": "[5]", "result": 0.657}, {"measurement": "glycan array binding signal (z-score)", "setting": "[6]", "result": -0.35}, {"measurement": "glycan array binding signal (z-score)", "setting": "[7]", "result": 2.8}, {"measurement": "glycan array binding signal (z-score)", "setting": "[8]", "result": 0.201}, {"measurement": "glycan array binding signal (z-score)", "setting": "[9]", "result": 2.33}, {"measurement": "glycan array binding signal (z-score)", "setting": "[10]", "result": 1.05}, {"measurement": "glycan array binding signal (z-score)", "setting": "[11]", "result": 0.062}, {"measurement": "glycan array binding signal (z-score)", "setting": "[12]", "result": -0.2}, {"measurement": "glycan array binding signal (z-score)", "setting": "[13]", "result": -0.446}, {"measurement": "glycan array binding signal (z-score)", "setting": "[14]", "result": -0.41}, {"measurement": "glycan array binding signal (z-score)", "setting": "[15]", "result": 0.366}, {"measurement": "glycan array binding signal (z-score)", "setting": "[16]", "result": -0.509}, {"measurement": "glycan array binding signal (z-score)", "setting": "[17]", "result": 1.93}, {"measurement": "glycan array binding signal (z-score)", "setting": "[18]", "result": 0.731}, {"measurement": "glycan array binding signal (z-score)", "setting": "[19]", "result": 0.594}, {"measurement": "glycan array binding signal (z-score)", "setting": "[20]", "result": 0.443}, {"measurement": "glycan array binding signal (z-score)", "setting": "[21]", "result": 1.33}, {"measurement": "glycan array binding signal (z-score)", "setting": "[22]", "result": -0.426}, {"measurement": "glycan array binding signal (z-score)", "setting": "[23]", "result": 2.84}, {"measurement": "glycan array binding signal (z-score)", "setting": "[24]", "result": -0.293}, {"measurement": "glycan array binding signal (z-score)", "setting": "[25]", "result": 0.079}]}
